TGFb inhibitor = TGF-b pathway inhibition; HepG2 CAGA-GFP TGF-b/SMAD3 reporter, GFP fluorescence, 18 h; TGF-beta stimulated, 500 pg/mL final; Potency, µM (highest dose often 46.1 µM), without a hit: at the top dose activity, negative = inhibition, usual class: inhibitors; actives 1.2% (n = 410,000); further: on the % scale 0 is the no-effect control and ±100 the full control effect; nearly all actives have a fitted effect of over 65% in size
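Read-out: total well GFP (ex488/em500-530) summed from mean per-cell fluorescence. Cells: HEPG2 CAGA-GFP, 1% FBS DMEM, 18 h at 37 degrees C with 500 pg/mL final TGF-beta. Unstimulated wells served as the full-inhibition control; stimulated DMSO wells = 0%.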
HepG2 viability = kills HepG2 cells in TGF-b inhibitor counter-screen; AID 588856; Potency, µM (doses to about 46.1 µM), for the others: top-dose activity change, negative = cytotoxicity, actives largely listed as cytotoxic; actives 0.76% (n = 410,000); HepG2 CAGA-GFP viability, ATP luminescence, 18 h
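HepG2 CAGA-GFP cells (1000/well, DMEM with 1% FBS) received compound, then TGF-beta at 500 pg/mL final, and were incubated 18 hours at 37 degrees C. Viability was read by CellTiter-Glo luminescence. Media-only wells were set as complete cell-killing and DMSO as no toxicity.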
DT40 TDP1 CPT = growth inhibition of DT40 Tdp1-/-;hTDP1 cells with camptothecin (screen for TDP1 inhibitors). chicken DT40 Tdp1-/-;hTDP1 cells + 20 nM CPT, ATP luminescence, 48 h. actives 12% (n = 420,000). Potency, µM (series often up to 46.2 µM), without a hit: top-dose activity change, negative = growth inhibition, usual class: inhibitors. AID 686979; further: on the % scale 0 is the no-effect control and ±100 the full control effect; nearly all actives have a fitted effect of over 55% in size
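Chicken DT40 Tdp1-/- cells complemented with human TDP1, 400 cells/well, exposed to compounds plus 20 nM camptothecin for at least 48 h at 37 C; viability read as ATP content by CellTiter-Glo luminescence.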
DT40 TDP1 no CPT = qHTS for Inhibitors of human tyrosyl-DNA phosphodiesterase 1 (TDP1): qHTS in cells in absence of CPT; DT40 Tdp1-/- hTDP1 cells, no CPT, ATP luminescence, 48 h; Potency, µM (top dose mostly 46.2 µM), inactives show at the top dose activity change, negative = growth inhibition, actives largely listed as inhibitors; actives 15% (n = 420,000); AID 686978, 2013; further: on the % scale 0 is the no-effect control and ±100 the full control effect; nearly all actives have a fitted effect of over 55% in size
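Growth of hTDP1-complemented DT40 Tdp1-knockout cells is measured by ATP luminescence after at least 48 hr compound exposure at 37 °C, with DMSO substituting for the 20 nM CPT used in the parallel screen.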
ATXN2 expr inh = reduces ATXN2 reporter expression in HEK-293 cells. HEK-293 ATXN2-luciferase reporter, luminescence, 24 h. Potency, µM (titrated, usually from 57 µM), without a hit: at the highest dose activity change, negative = inhibition, usual class: inhibitors. actives 0.72% (n = 360,000); further: on the % scale 0 is the no-effect control and ±100 the full control effect; nearly all actives have a fitted effect of over 55% in size
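qHTS (up to 57 uM final) was run with 24 h compound exposure of reporter cells at 37 °C. Each well was multiplexed: SteadyGlo luminescence measured ATXN2-luciferase expression after a fluorogenic Gly-Phe-AFC viability readout (25 uM final).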
S2 tox = viability counter-screen for ATXN expression inhibitors | AID 651635 | actives 0.49% (n = 400,000) | S2 cells (HEK-293 line with an ATXN2-luciferase reporter) viability, CellTiter-Fluor protease fluorescence, 24 h | Potency, µM (highest dose often 56.7 µM), hits mostly cytotoxic; further: nearly all actives have a fitted effect of over 40% in size
* = called active by the depositor; i = inactive; u = inconclusive; x = not tested or not shown. In the library only some 17% were active in any assay of this set; here they are far more common. The call rests on the fitted dose curve; in most records, active means well fitted curve in the direction sought with a large enough effect; inconclusive means small, poorly fitted or top-dose-only effect, or another doubt; inactive means no such curve, though single readings can be large; an effect the other way counts as inactive or inconclusive. Potency means the concentration at half of the fitted maximal effect.

SMILES	TGFb inhibitor	HepG2 viability	DT40 TDP1 CPT	DT40 TDP1 no CPT	ATXN2 expr inh	S2 tox
Cc1oc(-c2ccccc2Cl)nc1CN1C(=O)CN=C(c2ccccc2)c2cc(Cl)ccc21	-1%	5%	u	u	u	x
CCC(=NCc1ccco1)c1c(O)n(C2CCCCC2)c(=O)[nH]c1=O	-11%	-25%	23µM*	u	4%	i
Cn1cc(C(=O)Cc2ccccc2)c2ccccc21	-2%	2%	16µM*	u	3%	i
CCCOC(=O)c1c(C)oc2c1cc(NS(=O)(=O)c1ccc(OCC)cc1)c1ccccc12	-41%	-13%	1.5µM*	1µM*	x	x
COc1ccc2c(c1)c(C(=O)O)c(C)n2CC(C)C	-8%	1%	-15%	-9%	8%	i
CC12CC1(C)C(=O)N(c1cc(Cl)cc(Cl)c1)C2=O (configuration not stated)	0%	-16%	-18%	11%	-3%	i
COc1ccc(Cl)cc1NC(=O)CN1C(=O)CN=C(c2ccccc2)c2cc(Cl)ccc21	u	-24%	u	15µM*	-35%	i
CCOc1cc2c(cc1OCC)-n1cccc1C(c1ccc(F)cc1)NC2 (configuration not stated)	u	-35%	u	u	-25%	i
CC1O[C@@H](O[C@@H]2C(O)C[C@H](O[C@@H]3C(O)C[C@@H](OC4CC[C@@]5(C)C6CC[C@]7(C)C(C8=CC(=O)OC8)CC[C@@]7(O)C6CC[C@@H]5C4)OC3C)OC2C)CC(O)[C@H]1O (some centres not stated)	x	x	1µM*	0.73µM*	x	x
O=c1[nH]c2ccccc2n1C1CCN(C(c2cccs2)c2nnnn2Cc2ccccc2)CC1 (configuration not stated)	u	-31%	18µM*	15µM*	u	x
C[N+]12CCC(CC1)C(C(O)(c1ccccc1)c1cccs1)C2 (configuration not stated)	3%	2%	-1%	-8%	-9%	i
O=C(NC(=O)c1c(F)cccc1F)Nc1ccc(Cl)cc1	x	x	-9%	-7%	x	x
Cc1cc([N+](=O)[O-])c2ccccc2[n+]1[O-]	0.5µM*	-126%	0.046µM*	0.052µM*	x	x
CN(C)C(=O)Oc1ccc(Br)cc1C(=O)Nc1ccc(F)c(Cl)c1	u	-35%	23µM*	23µM*	-1%	u
CCOC(=O)NC(C)(C)Cc1ccc(Cl)cc1	x	x	5%	u	0%	i
O=C(Oc1ccccc1)N1CCC[C@@]2(CCN(C(c3ccccc3)c3ccccc3)C2)C1	x	x	-8%	-23%	x	x
O=C(C1CCCN(S(=O)(=O)c2cccc3nsnc23)C1)N1CCC2(CC1)OCCO2 (configuration not stated)	-14%	-25%	-9%	-8%	5%	i
CCOC(=O)C1C(C=C(C)C)C1(C)C (configuration not stated)	x	x	-5%	17%	x	x
C[C@H]1[C@@H](OS(=O)(=O)O)C[C@@H]2C[C@H]([C@@H](O)c3cc(=O)[nH]c(=O)[nH]3)NC3=NC[C@H]1N32	2.5µM*	-8%	2.3µM*	3.7µM*	10µM*	i
CC[C@@H]1CN2CCc3cc(OC)c(OC)cc3[C@@H]2C[C@@H]1C[C@H]1NCCc2cc(OC)c(OC)cc21	x	x	-74%	0.034µM*	x	x
COc1ccc(C(=O)C2CCCN(CCO)C2)c(C)c1 (configuration not stated)	1%	-8%	-14%	u	-1%	i

Screens deposited in PubChem BioAssay by National Center for Advancing Translational Sciences (NCATS).
